# Mm-Cpn inhibitor – M. maripaludis TRiC chaperonin inhibition; purified Mm-Cpn ATPase, ADP Transcreener TR-FRET; hit rate 0.031% among 330,000; Potency, µM (titrated, usually from 76.9 µM), without a hit: at the top dose activity, negative = inhibition, actives largely listed as inhibitors; active = well fitted inhibition curve with a large enough effect; inconclusive = small, poorly fitted or top-dose-only effect; note: potency is the fitted concentration of half-maximal effect; % is set by controls: 0 for no effect and ±100 for the full control effect; nearly all actives have a fitted effect of over 80% in size
#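 Compound-treated chaperonin, 25 nM final, turns over 10 uM ATP at 37°C for 30 min following a 10 min preincubation; ADP generated competes with ADP-d2 for Eu-cryptate antibody, lowering FRET.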
# hERG WT inh – inhibitors of human wildtype KCNH2 potassium channel. Q12809. U2OS, BacMam KCNH2, thallium flux FluxOr; hits give low values. activity change, % at 1.84 µM. hit rate 0.37% among 340,000;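 active = maximum activity change below -70%; inconclusive = maximum activity change between -70% and -50%; inactive = maximum activity change above -50%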; note: % is set by controls: 0 for no effect and ±100 for the full control effect
#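 U2OS cells transduced with wild-type KCNH2 virus are loaded with FluxOr dye for 45 min, and thallium flux is measured in kinetic reads before and after stimulation buffer. Rate constants are normalized to DMSO controls.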
# Rango release inh – inhibition of RanGTP-driven Rango-importin beta dissociation. Biochemical FRET Rango-importin beta, RanGTP-induced dissociation. Potency, µM (doses to about 46.1 µM), for the others: at the highest dose activity change, negative = inhibition. hit rate 0.071% among 340,000. AID 540253; note: potency is the fitted concentration of half-maximal effect; % of control where 0% means no effect; nearly all actives have a fitted effect of over 45% in size
#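 Rango/importin beta premix (0.1/0.25 uM final), PBS + 1 mM DTT + 0.02% Tween-20 + 0.1% BSA; cpd 5 min RT; FRET pre-read; + RanGTP-RCC1 (0.6 uM Ran, 2 mM GTP, 0.2 uM RCC1); 45 min RT; FRET post-read, ex 430, em 486/530 nm.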
# Rango complex inh – inhibitors of Rango-importin beta complex formation. Q14974. Rango CFP/YFP FRET sensor + importin beta, 45 min. Potency, µM (series often up to 92.2 µM), inactives show at the highest dose inhibition of complex formation. hit rate 0.031% among 340,000. AID 540263;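 note: potency is the fitted concentration of half-maximal effect; 0% = DMSO wells and 100% = buffer wells lacking importin beta; nearly all actives have a fitted effect of over 15% in size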
# Target sequence (Q14974 whole entry, looked up): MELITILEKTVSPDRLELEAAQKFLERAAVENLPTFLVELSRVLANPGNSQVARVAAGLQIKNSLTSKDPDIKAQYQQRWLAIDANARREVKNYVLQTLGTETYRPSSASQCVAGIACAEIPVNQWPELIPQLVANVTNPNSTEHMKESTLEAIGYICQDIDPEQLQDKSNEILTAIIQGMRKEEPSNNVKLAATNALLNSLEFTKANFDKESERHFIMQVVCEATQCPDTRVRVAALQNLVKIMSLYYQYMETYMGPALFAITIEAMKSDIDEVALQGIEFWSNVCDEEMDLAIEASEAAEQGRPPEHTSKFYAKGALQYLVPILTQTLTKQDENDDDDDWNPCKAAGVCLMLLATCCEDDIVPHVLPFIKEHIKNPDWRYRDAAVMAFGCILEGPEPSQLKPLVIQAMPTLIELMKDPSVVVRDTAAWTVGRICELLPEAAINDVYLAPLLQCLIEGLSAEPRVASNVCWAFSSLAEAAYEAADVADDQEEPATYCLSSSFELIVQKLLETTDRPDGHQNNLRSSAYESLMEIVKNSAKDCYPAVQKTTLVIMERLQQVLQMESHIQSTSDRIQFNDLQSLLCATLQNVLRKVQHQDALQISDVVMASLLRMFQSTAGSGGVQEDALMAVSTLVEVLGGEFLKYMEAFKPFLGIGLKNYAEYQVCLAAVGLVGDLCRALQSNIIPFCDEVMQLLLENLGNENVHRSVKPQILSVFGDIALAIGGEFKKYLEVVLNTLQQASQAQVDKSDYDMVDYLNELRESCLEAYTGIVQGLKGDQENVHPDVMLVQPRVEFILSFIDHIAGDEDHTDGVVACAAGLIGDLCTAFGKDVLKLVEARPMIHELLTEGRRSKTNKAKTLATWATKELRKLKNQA
#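 FRET biosensor Rango (snurportin 1 IBB between N-terminal EYFP and C-terminal Cerulean), 50 nM in PBS/1 mM DTT/0.02% Tween-20/0.1% BSA, preincubated 5 min RT with compound; 0.125 microM importin beta added, 45 min RT, CFP/YFP FRET ratio read.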
# CCT chaperon mod – modulators of cytosolic chaperonin (CCT/TRiC) activity; purified chaperonin ATPase assay, HTRF ADP detection, 30 min; activity change, % (concentration not given with the values), hits read low; hit rate 0.3% among 360,000; in the data active = activity change below about -30%; note: % is set by controls: 0 for no effect and ±100 for the full control effect
#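 TRiC at 40 or 20 nM final (batch-dependent) in 30 mM Tris pH 7.4, 100 mM KCl, 5 mM MgCl2, 1 mM DTT, with compound at single 76 uM and 10 uM ATP, 30 min at 37 deg C. ADP detected by HTRF Transcreener, 665/615 ratio.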
# KCNH2 3.1 inh – inhibitors of human KCNH2 3.1 potassium channel isoform | U2OS KCNH2 3.1, thallium flux FluxOr; hits give low values | activity change, % (tested at about 1.8 µM) | hit rate 0.95% among 340,000 | AID 720553;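 active = maximum activity change below -70%; inconclusive = maximum activity change from -70% to -50%; inactive = maximum activity change above -50%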;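 note: thallium influx rate constant from kinetic fluorescence after stimulation buffer; % is set by controls: 0 for no effect and ±100 for the full control effect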
#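 Normalized rate constant (relative to positive and negative DMSO controls) derived from a 2 min kinetic fluorescence read after stimulation; U2OS cells expressing the 3.1 isoform via virus at 1.77 x 10^8 /mL.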
# Starred values were filed as active, the others as inactive; ? = inconclusive; / = no result shown; [ ] = another dose, or the depositor's remark. Compounds with a hit are over-represented: about 1.4% of the library has one in this group of screens. Unless noted, calls come from the whole dose curve.
SMILES,Mm-Cpn inhibitor,hERG WT inh,Rango release inh,Rango complex inh,CCT chaperon mod,KCNH2 3.1 inh
COCCn1c(SCCOc2ccccc2)nc2ccccc2c1=O,-2.1%,-5.1,-4.0%,-2.2%,-0.6,-15.5
CCOc1ncccc1C(=O)Nc1nnc(C2CC2)s1,-6.7%,7.5,2.1%,-4.5%,-30.5*,-0.6
O=C(CSc1nnc(-c2ccccn2)n1-c1ccc(Cl)cc1)Nc1ccc2c(c1)OCO2,-2.0%,10.1,-1.6%,0.0%,2.3,-72.7*
O=C(NCc1ccc(F)cc1)c1cc(C2CCCN(C(=O)c3ccc4ccccc4c3)C2)on1 (centres undefined),/,/,/,/,-0.4,/
COCCn1c(Br)nc2c1c(=O)n(C)c(=O)n2C,-7.0%,-7.3,5.8%,-2.8%,-41.7*,2.6
CCOc1ccc(NC(=O)COc2ccc(C(=O)NCc3cccnc3)cc2OC)cc1,-21.4%,-9.2,0.366µM*,5.2%,2.4,-1.9
CCCCc1ccc(NC(=O)N2CCN(c3cc(C)nc4ccccc34)CC2)c(C)c1,-0.5%,-44.3,1.4%,1.5%,-0.4,-93.9*
O=C(OCc1csc(-c2ccccc2)n1)c1ccc(O)cc1,-3.0%,-12.1,-5.8%,?,1.8,-80.1*
COc1cccc(CN2CCN(Cc3cc4ccccc4o3)CC2CCO)c1 (centres undefined),0.7%,8.8,0.7%,-3.0%,2.3,-12.4
O=C(Nc1nc2ccccc2[nH]1)c1ccc(F)c(S(=O)(=O)N2CCOCC2)c1,2.1%,-0.6,0.8%,0.6%,-43.7*,6.2
CCN(CC)C(=O)c1cc2sc3ccccc3c2s1,-0.2%,-0.9,21.1%,-6.4%,-2.5,2.9
O=C(Nc1nnc(SCC(=O)N2CCCCC2)s1)C1CCCCC1,-4.0%,12.6,12.5%,4.8%,-59.8*,-4.9
COc1ccccc1OCC(O)Cn1c(=N)n(Cc2ccccc2)c2ccccc21 (centres undefined),2.2%,9.7,8.7%,-0.2%,0.5,-89.1*
COC(=O)Cn1cnc(C(=O)Nc2ccc(C)c(C)c2)n1,0.0%,-5.0,?,-3.2%,0.2,-72.9*
Cc1ccc(C)c(-n2cc(CNCCCn3cccn3)c(-c3ccccc3)n2)c1,-1.0%,10.3,3.0%,4.3%,0.2,7.2
Cc1c(C#N)c2ncn(CCCN(C)C)c(=O)c2n1-c1ccccc1,-0.2%,-2.1,-8.1%,0.5%,0.4,5.7
CC(C)C/C(O)=C/c1nc2cc(Cl)ccc2oc1=O,-3.5%,4.8,14.6µM*,?,-2.8,5.5
CO/N=C/c1ccc(N2CCCC2)c([N+](=O)[O-])c1,-1.7%,29.8,1.2%,-3.0%,-3.5,10.7
O=C(O)c1ccccc1Oc1ccc(Oc2ccccc2)cc1,2.8%,6.3,8.8%,-2.7%,-1.6,11.7
Cc1nnc(SCC(=O)NCc2ccco2)n1Cc1ccccc1,0.3%,-6.2,0.5%,1.0%,0.6,-5.5
Cc1ccccc1NS(=O)(=O)c1ccc(C(=O)NCC2(N3CCOCC3)CCCCC2)cc1,/,7.2,-5.4%,0.1%,-7.7,-2.0
CC(C)NC(=O)N(C)C[C@@H]1Oc2cc(Br)ccc2S(=O)(=O)N([C@@H](C)CO)C[C@H]1C,/,-9.9,/,/,-1.3,-6.3
Cc1ccc(OCC(=O)N2CCN(C(=O)CCC3CCCC3)CC2)cc1,0.4%,6.6,-9.6%,0.9%,-75.9*,-0.2
CCN(CCNCC(O)COc1ccccc1C(C)C)c1cccc(C)c1 (centres undefined),1.9%,-0.4,-8.7%,-4.0%,-1.3,-19.3

# Assay outcomes from PubChem BioAssay.
